High-throughput results as filed in PubChem BioAssay.
Methyltransferases: Primary Screen for Target Class Profiling of Small Molecule Inhibitors of Methyltransferases; calls only at 40 µM; AID 1745853, 2022; purified enzyme, MTase-Glo SAH luminescence; hits give low values; 25,000 tested, 3.9% active; call rule not given here
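Each enzyme was assayed with SAM and its substrate. SAH formation detected by MTase-Glo luminescence; single-point 40 uM screen[…].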
MTase-Glo counter: detection enzyme interference, methyltransferase counter-screen | AID 1745851 | MTase-Glo coupled enzymes, SAH conversion luminescence, no MTase | 180 tested, 6% active | shares compounds with Methyltransferases | Potency, µM (highest dose often 57.3 µM), for the others: at the top dose activity change, negative = inhibition, hits mostly inhibitors; active = well fitted inhibition curve with a large enough effect; also: potency is read from the fitted curve at half-maximal effect
* = called active by the depositor; [ ] = another dose, or the depositor's remark. This excerpt belongs to a sample that is enriched for hits. % is scaled to controls: 0 for no effect and ±100 for the full control effect.

Cc1ccc(Cn2nc3n(Cc4ccccc4)c(=O)c4ccc(C(=O)NC(C)C)cc4n3c2=O)cc1 was read as Methyltransferases inactive.
`CCC(C)NC(=O)c1ccc2c(=O)n(CC(C)C)c3nn(CC(=O)Nc4ccccc4C)c(=O)n3c2c1` (stereo unspecified) gave Methyltransferases inactive.
Cc1ccccc1CN1C(=O)c2ccc(-c3ccco3)n2CC1(C)C(=O)NC1CCCC1 (stereo unspecified) was read as Methyltransferases inactive.
For CC1=C[C@H](O)[C@H]2C(C)(C)CCC[C@]2(C)[C@@]1(O)CO the results were Methyltransferases inactive.
O=C(OCc1ccccc1)N1CCOCC12CCN(Cc1c[nH]c3ccccc13)CC2 was read as Methyltransferases active and MTase-Glo counter 3%[85.7 µM].
`Cc1ccc(CSc2nnc3n(CCCOC(C)C)c(=O)c4cc(Cl)ccc4n23)cc1` gave Methyltransferases inactive.
`O=c1c2ccccc2n2c(=O)n(Cc3cccc(F)c3)nc2n1Cc1ccc(F)cc1` gave Methyltransferases inactive.
Screening OC[C@H]1O[C@@H](n2cnc3c(NC4CCCC4)ncnc32)[C@H](O)[C@@H]1O returned Methyltransferases inactive.
`COc1cccc(NC(=O)c2cc3n(n2)CC(C)(C(=O)NC2CCCCCC2)N(C)C3=O)c1` (stereo unspecified) gave Methyltransferases inactive.
For O=S(=O)(Nc1ccc(F)cc1)c1ccc2[nH]c3c(c2c1)CCCC3 the results were Methyltransferases inactive.
COC(=O)c1cc2n(n1)CC(C)(C(=O)NC1CCCCC1)N(c1ccc(Cl)cc1C)C2=O (stereo unspecified) was read as Methyltransferases inactive.
`COc1ccc2nc([C@H]3CCN(C4CCCCC4)C3)[nH]c2c1` gave Methyltransferases active and MTase-Glo counter -5%[85.7 µM].
Cc1ccc(CNC(=O)CCCc2nnc3n4nc(-c5ccccc5)nc4c4ccccc4n23)cc1 was read as Methyltransferases inactive.
For CCCNC(=O)c1cc2n(n1)CC(C)(C(=O)NCc1ccc(C)cc1)N(C)C2=O (stereo unspecified) the results were Methyltransferases inactive.
`COc1ccc(CNc2cc3c(cn2)CN(Cc2ccccc2)CCN3)cc1OC` gave Methyltransferases active and MTase-Glo counter -1%[85.7 µM].
Screening Cc1ccc([C@H]2Nc3ccc(S(=O)(=O)Nc4ccc(C)c(Cl)c4)cc3[C@H]3C=CC[C@H]32)cc1 returned Methyltransferases inactive.
Screening CCCCN1C(=O)c2cc(C(=O)NCCN3CCN(CC)CC3)nn2CC1(C)C(=O)NC1CCCC1 (stereo unspecified) returned Methyltransferases inactive.
`Cn1cc(C(=O)OCC2CCN(CCNS(C)(=O)=O)CC2)c2ccccc21` gave Methyltransferases inactive.
Cc1ccccc1NC(=O)Cn1nc2n(C)c(=O)c3ccc(C(=O)NC4CCCC4)cc3n2c1=O was read as Methyltransferases inactive.
For Cn1c(C(=O)NCCN2CCCCC2)cc2c1CCN(Cc1cccc(F)c1)C2 the results were Methyltransferases active and MTase-Glo counter 4%.
Screening CC(C)n1nc(C#Cc2ccccc2)c2c(N)ncnc21 returned Methyltransferases inactive.
`O=c1[nH]c2ccc(S(=O)(=O)Nc3ccccc3)cc2[nH]1` gave Methyltransferases inactive.
`CCOC(=O)c1ccc(NS(=O)(=O)c2ccc3c(c2)n(C)c(=O)n3C)cc1` gave Methyltransferases inactive.
Screening CCc1ccc(CNC(=O)c2cc3n(n2)CC(C)(C(=O)NCc2ccc(C)cc2)N(C)C3=O)cc1 (stereo unspecified) returned Methyltransferases inactive.
Screening CC1CCCCC1NC(=O)C1(C)Cn2c(cc3sccc32)C(=O)N1Cc1ccccc1 (stereo unspecified) returned Methyltransferases inactive.
For CCOc1ccc(C(=O)Cn2nc3n(C)c(=O)c4ccc(C(=O)NC(C)CC)cc4n3c2=O)cc1 (stereo unspecified) the results were Methyltransferases inactive.
`COc1cccc(CN2C(=O)c3cc4c(OC)ccc(OC)c4n3CC2(C)C(=O)NC2CCCC2)c1` (stereo unspecified) gave Methyltransferases inactive.
For COc1cccc(Nc2ccnc(-c3nnc(C)n3C3CCCCC3)c2)c1 the results were Methyltransferases active and MTase-Glo counter -4%[85.7 µM].
Screening COc1cccc(CNC(=O)CSc2nnc3n(CC(C)C)c(=O)c4ccccc4n23)c1 returned Methyltransferases inactive.
`COc1cccc([S+](=O)([O-])N2CCC3(C2)N=C(c2cccnc2)C(=O)N3)c1` (stereo unspecified) gave Methyltransferases active and MTase-Glo counter 0%.
For CCOC(=O)CNC(=O)C1(C)Cn2nc(C(=O)OCC)cc2C(=O)N1Cc1cccc(C)c1 (stereo unspecified) the results were Methyltransferases inactive.
`CCOc1ccc(CCN2C(=O)c3ccc(-c4ccco4)n3CC2(C)C(=O)NCc2ccc(Cl)cc2)cc1` (stereo unspecified) gave Methyltransferases inactive.
`Cc1ccc(CNC(=O)c2ccc3c(=O)[nH]c4c(C(=O)NCC5CCCO5)sc(=S)n4c3c2)cc1` (stereo unspecified) gave Methyltransferases inactive.
`CC1(C(=O)NCC2CCCO2)Cn2c(cc3ccccc32)C(=O)N1Cc1cccc(F)c1` (stereo unspecified) gave Methyltransferases inactive.
COC(=O)C1=COC(OC2OC(CO)C(O)C(O)C2O)C2C(COC(=O)/C=C/c3ccc(O)c(O)c3)C(O)C(O)C12 (stereo unspecified) was read as Methyltransferases inactive.
Cc1ccc(N2C(=O)c3ccc(-c4ccco4)n3CC2(C)C(=O)NC2CCCC2)cc1Cl (stereo unspecified) was read as Methyltransferases inactive.
CC1(C(=O)NC2CCCCCCC2)Cn2c(cc3occc32)C(=O)N1CCN1CCOCC1 (stereo unspecified) was read as Methyltransferases inactive.
O=C(Nc1ccc(Br)cc1F)N1CCn2cccc2C1Cc1ccccc1 (stereo unspecified) was read as Methyltransferases inactive.
For COc1ccc(NC(=O)CCc2nnc3n(Cc4ccc(Cl)cc4)c(=O)c4ccccc4n23)cc1OC the results were Methyltransferases inactive.
`C[C@@H]1CC[C@]2(C(=O)O[C@@H]3O[C@H](CO)[C@@H](O)[C@H](O)[C@H]3O)CC[C@]3(C)C(=CCC4[C@@]5(C)C[C@@H](O)[C@H](O)C(C)(C)C5CC[C@]43C)C2[C@]1(C)O` (stereo partly specified) gave Methyltransferases inactive.
`CC1CCCCC1NC(=O)C1(C)Cn2c(nc3ccccc32)C(=O)N1Cc1ccco1` (stereo unspecified) gave Methyltransferases inactive.
`CC(C)CCn1c(=O)c2ccc(C(=O)NC3CCCC3)cc2n2c(=O)n(Cc3ccccc3Cl)nc12` gave Methyltransferases inactive.
For Cc1noc2c(N3CCOCC3)cc(-c3cccs3)nc12 the results were Methyltransferases active and MTase-Glo counter 2%[85.7 µM].
Screening CCn1cnnc1CC1CCN(C(=O)c2nccc3ccccc23)C1 (stereo unspecified) returned Methyltransferases inactive.
`COc1ccc(C(=O)Nc2cnc(-c3ccc(Cl)cc3)nc2)cc1` gave Methyltransferases inactive.
CCCn1c(=O)c2ccc(C(=O)NC3CCCCC3)cc2n2c(=O)n(Cc3ccccc3)nc12 was read as Methyltransferases inactive.
O=C(NCCCN1CCc2ccccc2C1)C1CCc2ncc(-c3ccc(F)cc3)n2C1 (stereo unspecified) was read as Methyltransferases active and MTase-Glo counter -2%.
For COCCCNC(=O)c1cnc2n[nH]c(-c3ccccc3)c2n1 the results were Methyltransferases active and MTase-Glo counter -3%[85.7 µM].
Screening COc1ccccc1N1CCN(CCN(C(=O)c2ccc(F)cc2)c2ccccn2)CC1 returned Methyltransferases inactive.
COc1ccc(S(=O)(=O)NCCc2nc(-c3ccc(F)cc3)n[nH]2)cc1OC was read as Methyltransferases inactive.
Screening CCOC(=O)c1cc2n(n1)CC(C)(C(=O)NC1CCCC1)N(c1cc(Cl)ccc1OC)C2=O (stereo unspecified) returned Methyltransferases inactive.
